# Screening results: PubChem BioAssay, several laboratories
# CYP2C9 inhib – human CYP2C9 inhibition | CYP2C9 Supersomes, luciferin-H conversion, luminescence | inhibition, % at 5 µM | actives 20% (n = 96,000);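 active means blocking of liver enzyme CYP2C9 beyond about 50% at 5 µM, limit read from the data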
# CYP2C19 act – increases human CYP2C19 enzyme activity. P33261. recombinant CYP2C19, luciferin-H EGE luminescence; stronger effect = higher value; 0 = fully inhibited enzyme, 1 = untreated enzyme. activation factor at 5 µM. 96,000 tested, under 10 active. AID 1025;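 active means activation factor of at least 2 at 5 µM in the primary screen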
# Target sequence (P33261 whole entry, looked up): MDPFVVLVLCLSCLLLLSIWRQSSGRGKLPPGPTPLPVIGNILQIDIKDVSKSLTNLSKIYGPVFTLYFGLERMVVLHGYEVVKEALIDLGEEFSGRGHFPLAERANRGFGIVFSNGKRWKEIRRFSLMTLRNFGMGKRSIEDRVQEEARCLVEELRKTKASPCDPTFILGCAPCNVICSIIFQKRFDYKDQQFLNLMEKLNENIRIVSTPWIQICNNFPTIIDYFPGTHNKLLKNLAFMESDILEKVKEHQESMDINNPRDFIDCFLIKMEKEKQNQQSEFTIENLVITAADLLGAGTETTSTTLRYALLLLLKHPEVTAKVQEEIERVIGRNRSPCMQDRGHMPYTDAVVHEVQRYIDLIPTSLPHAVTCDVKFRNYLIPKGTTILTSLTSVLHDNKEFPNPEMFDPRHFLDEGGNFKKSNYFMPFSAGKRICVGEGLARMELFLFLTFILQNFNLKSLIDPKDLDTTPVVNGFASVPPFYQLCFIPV
# CYP2C19 inhib – inhibitors of human CYP2C19. CYP2C19 Supersomes, luciferin-H EGE luminescence, 30 min. inhibition, % at 5 µM. AID 778. actives 21% (n = 96,000);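 active means CYP2C19 inhibition above a set limit at 5 µM in the primary screen, cut at about 50% in these data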
# CYP2C9 act – activators of human CYP2C9 | activation factor at 5 µM | actives 1.4% (n = 96,000) | AID 1024 | P11712 | recombinant CYP2C9, luciferin-H conversion, luminescence; stronger effect = higher value; factor 1 = untreated enzyme, 0 = blocked;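 active means activation factor of 2 or more for CYP2C9 at a 5 µM dose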
# Cav32 inh – human Cav3.2 channel inhibition, primary screen; O95180; Cav3.2-expressing cells, Fluo-4 calcium fluorescence FDSS; stronger effect = lower value; B-score at 10 µM; actives 4% (n = 100,000);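 active means single-dose well whose peak fluorescence ratio is a statistical outlier from its plate by either plate-standardised score or position-corrected B-score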
# A number is an active result; i = inactive; nt = no result shown. A selection: hits, their analogues and other compounds. The true share with any hit is near 27%.
SMILES,CYP2C9 inhib,CYP2C19 act,CYP2C19 inhib,CYP2C9 act,Cav32 inh
O=C(C1CCCCN1S(=O)(=O)c1ccccc1)N1CCN(Cc2ccccc2)CC1 (centres undefined),i,i,62.0,i,i
Cc1ccccc1NC(=O)Cn1c(C)nc2ccc(NC(=O)C3CC3)cc2c1=O,i,i,i,i,i
O=C(/C=C/c1cccc([N+](=O)[O-])c1)NCc1cccnc1,i,i,i,i,i
CCOC(=O)N1CCN(S(=O)(=O)c2ccc(C(=O)Nc3nc4ccc(F)cc4s3)cc2)CC1,64.5,i,i,i,nt
Cc1ccc2occ(/C=N/O)c(=O)c2c1,i,i,i,i,i
Cc1ccc(NC(=O)C2=C(O)c3sccc3N(C)S2(=O)=O)cc1,64,i,i,i,i
CC1CC(C)CN(Cc2nc3c(c(=O)n(C)c(=O)n3C)n2CCN2CCOCC2)C1 (centres undefined),i,i,i,i,i
CC(=O)Nc1cccc(NC(=O)CSc2nnnn2C(C)C)c1,i,i,i,i,i
CCCCCCC(=O)N/N=C/Cc1ccccc1,i,i,i,i,i
Cc1c(C(=O)OC(C)C)nnn1-c1nonc1N,nt,nt,nt,nt,i
Cc1nc2c(C(=O)NCc3ccco3)cnn2c(C)c1Cc1ccc(F)cc1Cl,i,i,i,i,i
O=C(NC(Cc1ccc2c(c1)OCO2)C(=O)NC(Cc1ccccc1)C(=O)O)c1ccccc1 (centres undefined),i,i,i,i,nt
CCOC(=O)N1CCN(c2ccc3nnnn3n2)CC1,i,i,56.1,i,i
COc1ccc(-c2ocnc2C(=O)Nc2ccccc2N2CCCCC2)cc1,57,i,i,i,i
Cc1c(O)c(CN2CCCCC2)cc2c3c(c(=O)oc12)CCC3,69.5,i,i,i,i
FC(F)(F)c1cccc(NC(=S)Nc2ccc(Cl)cc2Cl)c1,i,i,i,i,i
CCCCNC(=O)Nc1ccccn1,i,i,i,i,i
CCCn1nnnc1NCc1ccc(N2CCCC2)cc1,nt,nt,nt,nt,i
O=C(COc1ccc(F)cc1Br)NCc1ccccn1,i,i,59,i,i
C#CCSc1nnc(C)c(C)n1,nt,nt,nt,nt,i
CCc1nc(SCC(=O)NCCc2ccc(OC)c(OC)c2)c2c(=O)n(C)c(=O)n(C)c2n1,i,i,i,i,i
CCOC(=O)c1c(C)[nH]c(C(=O)Cn2nnc(-c3ccccc3)n2)c1C,i,i,58.9,i,i
O=C(c1ccccc1)c1nc2ccccc2n(CCCn2c(=O)c(C(=O)c3ccccc3)nc3ccccc32)c1=O,97,i,74,i,i
COC(=O)c1ccc(NC(=O)CSc2nnc(-c3ccccc3)n2C)cc1,nt,nt,nt,nt,i
O=C(CNCCC1=CCCCC1)Nc1ccccc1N1CCCCC1,86.4,i,92.6,i,i
SMILES,CYP2C9 inhib,CYP2C19 act,CYP2C19 inhib,CYP2C9 act,Cav32 inh
c1csc(-c2nn[nH]n2)c1,i,i,95,i,i
CC(C)Oc1ccc(NC(=O)c2ccncc2)cc1,89.8,i,86.6,i,i
N#CC1=C(N)N=C(SCc2cccc3ccccc23)C(C(N)=O)C12CCCCC2 (centres undefined),74.3,i,72.0,i,i
O=C(O)c1ccccc1C(=O)N(Cc1ccccc1)Cc1ccccc1,i,i,i,i,i
CCn1c(SCC(=O)c2ccccc2)nnc1-c1cccs1,i,i,69,i,i
O=C(CSc1nc2ccccc2[nH]1)Nc1ccccc1F,84,i,64,i,i
Cc1ccc(OC(C)c2nnc(N)s2)cc1Cl (centres undefined),i,i,68,i,nt
O=C(Nc1ccc(O)cc1)c1ccc(C(=O)c2ccccc2)o1,i,i,i,i,i
O=C(NCC1CCCO1)C1CC(c2ccc(Cl)c(Cl)c2)=NO1 (centres undefined),i,i,i,2.5,i
COCCn1nnnc1C(c1ccc(OC)cc1OC)N1CCN(c2ccccc2F)CC1 (centres undefined),i,i,i,i,i
O=C(Cn1c(C2CC2)nc2ccccc2c1=O)Nc1ccc(Br)cc1,50.8,i,55.6,i,i
CC(C)CC(NC(=O)C1CCC(C)CC1)C(=O)N1CCN(c2ccccn2)CC1 (centres undefined),62,i,81,i,i
CCCN1C(=O)c2cc(C(=O)NCc3ccc(OC)cc3)ccc2C1O (centres undefined),i,i,i,i,i
COc1ccc(CC(=O)N2CCCC(C)C2)cc1 (centres undefined),i,i,i,i,i
CCN(C1CCCCC1)S(=O)(=O)c1cc(C)ccc1OC,94.4,i,85.6,i,i
O=C(c1ccco1)N(CCC(c1ccccc1)c1ccco1)Cc1ccco1 (centres undefined),i,i,i,i,-12
CCOC(=O)Cn1c(=O)oc2cc(S(=O)(=O)NC(C)c3ccccc3)ccc21 (centres undefined),51,i,78,i,i
CC(NC(=O)COc1ccc(Br)cc1)C(=O)O (centres undefined),i,i,i,i,i
O=C(CSc1nc(-c2ccco2)cc(C(F)(F)F)n1)Nc1ccc2c(c1)CCC2,i,i,i,i,i
c1ccc2c(c1)nc(N1CCOCC1)c1c3ccccc3[nH]c21,i,i,i,i,i
O=C(CCc1nc2ccccc2[nH]1)Nc1ccccc1,i,i,62.3,i,i
CC(=O)N1CCc2c(sc(NC(=O)CN3C(=O)CCC3=O)c2C(N)=O)C1,nt,nt,nt,nt,i
COc1cccc(C2(O)CCN(C(=O)c3cccs3)CC2)c1,i,i,i,i,i
CC(C)C(=O)N/N=C/c1ccc(OCc2ccccc2)cc1,i,i,i,i,nt
Cc1ccc(C(=O)CCC(=O)Nc2cccnc2)cc1C,i,i,i,i,i
SMILES,CYP2C9 inhib,CYP2C19 act,CYP2C19 inhib,CYP2C9 act,Cav32 inh
CCC(=O)Nc1c(-c2cccs2)c(=O)c2ccccc2n1C,i,i,i,i,i
Cn1c(=O)oc2cc(S(=O)(=O)NCc3ccccc3)ccc21,i,i,59,i,i
CCn1c(SCC(=O)Nc2ccccc2N2CCCCC2)nc2c1c(=O)n(C)c(=O)n2C,79.3,i,i,i,i
C=CCN1CC(c2nc3ccccc3n2CCOc2ccccc2)CC1=O (centres undefined),73,i,60,i,i
CCOC(=O)N1CCN(C2CC(=O)N(c3ccc(F)cc3)C2=O)CC1 (centres undefined),i,i,i,i,i
Cc1cccc(C)c1OCC(=O)Nc1cccc(NC(=O)c2ccco2)c1,nt,nt,nt,nt,-4.8
Cc1ccc(OCCCn2c(=O)sc3ccccc32)cc1,i,i,i,i,i
O=C(NCc1ccncc1)c1ccc(Cl)c(S(=O)(=O)N2CCOCC2)c1,81.9,i,67.8,i,i
